Among all 5,500 compounds or so, about 2,000 (36%) were called active. Another 18% or so got no clear call; they are omitted. Rule as the data show it: active = normalized growth mostly below about 0.91 (no sharp cut-off); inconclusive = no clear call, values can overlap the other calls; inactive = mostly above about 0.92. The list shows a part of the results.
Test: chemical genetic growth profiling, strain panel (AID 1159580);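 also: tested at 20 µM; growth read once vehicle control cultures reached saturation at 30 °C; 1 = growth at the plate median or of vehicle wells; lower values mean less growth of the strain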
Details: growth OD

Measured: normalized growth

N#C/C(=C\c1ccc(O)cc1)C(=O)O
inactive: S. cerevisiae deletion strains, locus YJR075W, strain HOC1, active compounds read low 0.979 | S. cerevisiae deletion strains, locus YKL009W, strain mrt4, active compounds read low 0.963 | S. cerevisiae deletion strains, locus YKL068W, active compounds read low 0.999 | S. cerevisiae deletion strains, locus YKL085W, strain MDH1 (second series), active compounds read low 0.973 | S. cerevisiae deletion strains, locus YKL085W, strain MDH1, active compounds read low 0.973 | S. cerevisiae deletion strains, locus YKL160W, strain elf1, active compounds read low 0.988 | S. cerevisiae deletion strains, locus YKL190W, strain CNB1, active compounds read low 0.992 | S. cerevisiae deletion strains, locus YKR001C, strain vps1, active compounds read low 1.01 | S. cerevisiae deletion strains, locus YKR026C, strain gcn3, active compounds read low 0.97 | S. cerevisiae deletion strains, locus YKR091W, strain srl3, active compounds read low 0.994 | S. cerevisiae deletion strains, locus YLL001W, strain dnm1, active compounds read low 0.994 | S. cerevisiae deletion strains, locus YLL026W, active compounds read low 1.01 | S. cerevisiae deletion strains, locus YLL041C, strain sdh2, active compounds read low 0.995 | S. cerevisiae deletion strains, locus YLR027C, strain aat2, active compounds read low 1.01 | S. cerevisiae deletion strains, locus YLR039C, strain RIC1, active compounds read low 0.981 | S. cerevisiae deletion strains, locus YLR058C, strain SHM2, active compounds read low 0.979 | S. cerevisiae deletion strains, locus YLR102C, strain apc9, active compounds read low 0.988 | S. cerevisiae deletion strains, locus YLR113W, strain HOG1, active compounds read low 1.01 | S. cerevisiae deletion strains, locus YLR221C, strain rsa3, active compounds read low 0.984 | S. cerevisiae deletion strains, locus YLR258W, strain gsy2, active compounds read low 1 | S. cerevisiae deletion strains, locus YLR262C, strain YPT6 (second series), active compounds read low 0.993 | S. cerevisiae deletion strains, locus YLR262C, strain YPT6, active compounds read low 0.97 | S. cerevisiae deletion strains, locus YLR268W, strain sec22, active compounds read low 0.985 | S. cerevisiae deletion strains, locus YLR320W, strain mms22, active compounds read low 1.03 | S. cerevisiae deletion strains, locus YLR330W, strain CHS5, active compounds read low 0.992 | S. cerevisiae deletion strains, locus YLR342W, strain FKS1 (second series), active compounds read low 1.07 | S. cerevisiae deletion strains, locus YLR342W, strain FKS1, active compounds read low 1.01 | S. cerevisiae deletion strains, locus YLR357W, strain rsc2, active compounds read low 0.989 | S. cerevisiae deletion strains, locus YLR370C, strain arc18, active compounds read low 0.995 | S. cerevisiae deletion strains, locus YLR371W, strain rom2, active compounds read low 1.01 | S. cerevisiae deletion strains, locus YLR384C, strain iki3, active compounds read low 1 | S. cerevisiae deletion strains, locus YLR418C, strain cdc73, active compounds read low 0.953 | S. cerevisiae deletion strains, locus YML016C, strain PPZ1, active compounds read low 0.992 | S. cerevisiae deletion strains, locus YML032C, strain rad52, active compounds read low 1.03 | S. cerevisiae deletion strains, locus YML120C, strain ndi1, active compounds read low 0.994 | S. cerevisiae deletion strains, locus YML124C, strain tub3, active compounds read low 0.999 | S. cerevisiae deletion strains, locus YMR058W, strain fet3, active compounds read low 0.988 | S. cerevisiae deletion strains, locus YMR078C, strain ctf18, active compounds read low 0.998 | S. cerevisiae deletion strains, locus YMR125W, strain sto1, active compounds read low 0.96 | S. cerevisiae deletion strains, locus YMR129W, active compounds read low 0.982 | S. cerevisiae deletion strains, locus YMR205C, strain PFK2, active compounds read low 1.04 | S. cerevisiae deletion strains, locus YMR223W, strain ubp8, active compounds read low 1.04 | S. cerevisiae deletion strains, locus YMR231W, strain pep5, active compounds read low 1.01 | S. cerevisiae deletion strains, locus YMR263W, strain SAP30, active compounds read low 0.962 | S. cerevisiae deletion strains, locus YMR307W, strain GAS1, active compounds read low 1.12 | S. cerevisiae deletion strains, locus YNL067W, strain RPL9B, active compounds read low 0.974 | S. cerevisiae deletion strains, locus YNL071W, strain lat1, active compounds read low 0.998 | S. cerevisiae deletion strains, locus YNL128W, strain TEP1, active compounds read low 0.927 | S. cerevisiae deletion strains, locus YNL153C, strain GIM3, active compounds read low 0.953 | S. cerevisiae deletion strains, locus YNL183C, strain NPR1, active compounds read low 0.993 | S. cerevisiae deletion strains, locus YNL209W, strain ssb2, active compounds read low 0.997 | S. cerevisiae deletion strains, locus YNL233W, strain BNI4, active compounds read low 0.997 | S. cerevisiae deletion strains, locus YNL248C, strain rpa49, active compounds read low 0.963 | S. cerevisiae deletion strains, locus YNL250W, strain rad50, active compounds read low 0.968 | S. cerevisiae deletion strains, locus YNL271C, strain bni1, active compounds read low 1.01 | S. cerevisiae deletion strains, locus YNL298W, strain CLA4, active compounds read low 1 | S. cerevisiae deletion strains, locus YNL307C, strain MCK1, active compounds read low 1.03 | S. cerevisiae deletion strains, locus YNL322C, strain KRE1 (second series), active compounds read low 0.996 | S. cerevisiae deletion strains, locus YNL322C, strain KRE1, active compounds read low 0.977 | S. cerevisiae deletion strains, locus YNR049C, strain mso1, active compounds read low 0.996 | S. cerevisiae deletion strains, locus YNR052C, strain pop2, active compounds read low 1 | S. cerevisiae deletion strains, locus YOL006C, strain TOP1, active compounds read low 0.912 | S. cerevisiae deletion strains, locus YOL012C, strain htz1 1.16 | S. cerevisiae deletion strains, locus YOL147C, strain pex11, active compounds read low 0.998 | S. cerevisiae deletion strains, locus YOR001W, strain rrp6, active compounds read low 0.982 | S. cerevisiae deletion strains, locus YOR061W, strain CKA2, active compounds read low 0.954 | S. cerevisiae deletion strains, locus YOR069W, strain VPS5, active compounds read low 0.992 | S. cerevisiae deletion strains, locus YOR070C, strain gyp1, active compounds read low 1 | S. cerevisiae deletion strains, locus YOR080W, strain dia2, active compounds read low 0.996 | S. cerevisiae deletion strains, locus YOR083W, strain WHI5, active compounds read low 0.978 | S. cerevisiae deletion strains, locus YOR106W, strain vam3, active compounds read low 0.997 | S. cerevisiae deletion strains, locus YOR136W, strain idh2, active compounds read low 1 | S. cerevisiae deletion strains, locus YOR144C, strain elg1, active compounds read low 0.993 | S. cerevisiae deletion strains, locus YOR184W, strain ser1, active compounds read low 1.08 | S. cerevisiae deletion strains, locus YOR231W, strain MKK1, active compounds read low 1.04 | S. cerevisiae deletion strains, locus YOR265W, strain rbl2, active compounds read low 1 | S. cerevisiae deletion strains, locus YOR270C, strain vph1, active compounds read low 0.989 | S. cerevisiae deletion strains, locus YOR290C, strain snf2, active compounds read low 0.958 | S. cerevisiae deletion strains, locus YOR316C, strain cot1, active compounds read low 0.985 | S. cerevisiae deletion strains, locus YPL051W, strain arl3, active compounds read low 0.988 | S. cerevisiae deletion strains, locus YPL055C, strain LGE1, active compounds read low 0.908 | S. cerevisiae deletion strains, locus YPL078C, strain atp4, active compounds read low 0.971 | S. cerevisiae deletion strains, locus YPL106C, strain sse1, active compounds read low 1 | S. cerevisiae deletion strains, locus YPL240C, strain hsp82, active compounds read low 0.986 | S. cerevisiae deletion strains, locus YPL241C, strain CIN2, active compounds read low 0.985 | S. cerevisiae deletion strains, locus YPL256C, strain CLN2, active compounds read low 1.09 | S. cerevisiae deletion strains, locus YPR119W, strain clb2, active compounds read low 1 | S. cerevisiae deletion strains, locus YPR141C, strain kar3, active compounds read low 0.977 | S. cerevisiae deletion strains, locus YPR163C, strain tif3, active compounds read low 1.01 | S. cerevisiae deletion strains, locus YPR167C, strain met16, active compounds read low 0.984 | S. cerevisiae deletion strains, strain wtn01, active compounds read low 0.977 | S. cerevisiae strains, strain wild type, active compounds read low 0.983
